Out of some 310,000 compounds screened, about 14,000 (4.5%) showed an effect of 50% or more. The effect is printed as a negative number. The full list was thinned out, with strong results kept by preference.
Target: human ether-à-go-go-related gene (hERG) potassium channel (human, UniProt Q12809)
Assay: primary screen, population patch clamp on CHO cells stably expressing hERG; higher = less effect of the substance
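Also: peak tail current of the secondary pulse compared with the same well before compound.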

human ether-à-go-go-related gene (hERG) potassium channel, sequence (Q12809 whole entry, looked up): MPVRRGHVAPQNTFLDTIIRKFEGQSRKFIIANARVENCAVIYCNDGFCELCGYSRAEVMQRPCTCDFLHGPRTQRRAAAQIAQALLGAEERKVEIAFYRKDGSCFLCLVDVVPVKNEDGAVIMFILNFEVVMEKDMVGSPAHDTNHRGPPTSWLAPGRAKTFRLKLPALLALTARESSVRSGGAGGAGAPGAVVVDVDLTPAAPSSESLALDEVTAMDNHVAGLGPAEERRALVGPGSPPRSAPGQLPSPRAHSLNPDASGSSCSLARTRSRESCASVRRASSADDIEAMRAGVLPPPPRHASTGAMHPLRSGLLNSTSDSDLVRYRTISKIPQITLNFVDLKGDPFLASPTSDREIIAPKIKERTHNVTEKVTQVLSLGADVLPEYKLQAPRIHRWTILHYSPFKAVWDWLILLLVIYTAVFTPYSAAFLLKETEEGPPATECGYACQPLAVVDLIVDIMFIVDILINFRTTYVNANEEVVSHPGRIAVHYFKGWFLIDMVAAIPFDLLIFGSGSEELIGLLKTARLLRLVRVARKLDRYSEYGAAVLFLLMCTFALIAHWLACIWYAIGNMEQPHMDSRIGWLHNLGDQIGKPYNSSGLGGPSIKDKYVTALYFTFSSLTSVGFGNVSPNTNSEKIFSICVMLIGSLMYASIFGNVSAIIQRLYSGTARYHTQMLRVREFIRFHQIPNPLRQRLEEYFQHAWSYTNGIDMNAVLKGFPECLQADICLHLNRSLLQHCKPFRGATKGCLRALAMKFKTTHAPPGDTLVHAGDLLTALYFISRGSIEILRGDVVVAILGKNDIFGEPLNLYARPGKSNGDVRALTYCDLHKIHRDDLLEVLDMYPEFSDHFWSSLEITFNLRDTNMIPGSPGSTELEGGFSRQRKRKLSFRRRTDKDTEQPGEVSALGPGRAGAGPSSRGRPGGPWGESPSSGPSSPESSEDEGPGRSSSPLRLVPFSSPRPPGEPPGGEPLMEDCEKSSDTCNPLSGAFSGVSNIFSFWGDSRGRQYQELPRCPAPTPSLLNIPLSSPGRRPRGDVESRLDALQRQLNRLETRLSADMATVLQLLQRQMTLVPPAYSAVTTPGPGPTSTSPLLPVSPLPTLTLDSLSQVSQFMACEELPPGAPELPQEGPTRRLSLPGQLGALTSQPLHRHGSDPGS

Point of comparison: `CCOc1cc(/C=N/NC(=O)CN2CCOCC2)ccc1OCc1ccccc1`, “hERG current change (%, negative = inhibition) at 10uM” value -9.58%. Against it:
- O=C(/C=C/c1cccc([N+](=O)[O-])c1)NCc1ccco1 — lower, -33%
- Cc1ccc(C2CC(=O)N3CN(c4ccc(Br)cc4)CSC3=C2C#N)o1 (centres unmarked) — higher, 11.1%
- Cc1nc2cc3nc(C(F)(F)F)[nH]c3cc2[nH]1 — higher, 0.0754%
- CCc1ccc(NC(=O)CSc2nc3ccccc3c(=O)n2CCCC(=O)N2CCCC2)cc1 — lower, -27.9%
- CC1CCN(CCCn2c(SCC(=O)Nc3ccccc3Cl)nc3ccccc3c2=O)CC1 — lower, -70.8%
- O=C(CCCn1c(SCC(=O)Nc2ccccc2Cl)nc2ccccc2c1=O)NCC1CCCO1 (centres unmarked) — lower, -48.9%
- CCCCn1c(SCC(=O)NC2CCCC2)nc2ccccc2c1=O — higher, -4.43%
- CC1CCN(CCCn2c(SCC(=O)NC3CCCC3)nc3ccccc3c2=O)CC1 — lower, -77%
- CCCCn1c(SCC(=O)Nc2ccc(NC(C)=O)cc2)nc2ccccc2c1=O — higher, -2.55%
- O=C(CSc1nc2ccccc2c(=O)n1CCCO)NC1CC1 — lower, -13.4%
- CCOCCCn1c(SCC(=O)NC2CCCC2)nc2ccccc2c1=O — higher, -1.74%
- CCc1ccc(NC(=O)CSc2nc3ccccc3c(=O)n2CCCN2CCC(C)CC2)cc1 — lower, -67.2%
- CNC(=O)N(O)C1N(/N=C/c2c(F)cccc2Cl)C(=S)SC1(C)C (centres unmarked) — higher, 18%
- CC(=O)c1cccc(NC(=O)C(C)OC(=O)c2cc(=O)[nH]c3ccccc23)c1 (centres unmarked) — higher, -0.987%
- CCC(CNc1cc(OC)cc2cccnc12)NC1CCCCC1 (centres unmarked) — lower, -26.2%
- COc1cc(C(=O)O)cc(NC(=O)c2cccs2)c1OC — higher, 13%
- NS(=O)(=O)c1ccc(CCNS(=O)(=O)c2cccc(C(=O)O)c2)cc1 — higher, 15.9%
- COc1ccc(NS(=O)(=O)c2cc3c(cc2C)N(C)CCO3)c(OC)c1 — higher, 1.28%
- COc1ccc(C(=O)C2CCCN(Cc3cccn3-c3nccs3)C2)cc1OC (centres unmarked) — lower, -82%
- COc1ccc(C(=O)C2CCCN(Cc3cccn3-c3cccnc3)C2)cc1OC (centres unmarked) — lower, -62.9%
- COc1cccc(C(=O)C2CCCN(Cc3cccn3-c3cccnc3)C2)c1 (centres unmarked) — lower, -29%
- COc1ccc(C(=O)C2CCCN(Cc3cnc(N4CCOCC4)s3)C2)cc1F (centres unmarked) — lower, -47.6%
- O=C(c1ccc2c(c1)OCO2)C1CCCN(Cc2cccn2-c2cccnc2)C1 (centres unmarked) — lower, -58.3%
- COc1ccc(C(=O)C2CCCN(Cc3cccn3-c3nccs3)C2)cc1F (centres unmarked) — lower, -83.5%
- COc1ccc(C(=O)C2CCCN(Cc3cnc(N4CCCC4)s3)C2)cc1OC (centres unmarked) — lower, -44%
- COc1ccc(C(=O)C2CCCN(C(=O)c3cccs3)C2)cc1F (centres unmarked) — higher, -8.95%
- S=C1NCCc2ccccc2C1c1ccccc1 (centres unmarked) — lower, -14.5%
- C/C(=C\C(=S)Nc1ccccc1)Nc1ccccc1 — higher, 22.4%
- CCOc1ccccc1CNC(=O)Cn1ccc2cc(S(=O)(=O)N3CCCCCC3)ccc21 — higher, 10.4%
- COc1ccc2cc(N=Cc3nc(-c4ccc(C)cc4)oc3O)cnc2c1 — higher, 1.84%
- CCC(=O)N1CCc2cc(S(=O)(=O)N3CCCCCC3)ccc21 — higher, 12.6%
- CNC(=O)c1cccn1-c1ccsc1C(=O)OC — higher, 7.33%
- COc1ccc(Cc2nc3ccc(C(=O)N(C)CCn4ccnc4)cc3o2)cc1OC — higher, 15.5%
- O=C(COC(=O)c1ccc(F)cc1F)Nc1ccc2[nH]c(=O)[nH]c2c1 — higher, 10.3%
- Cc1cc(C(=O)C(=O)N(C)C)c(C)n1-c1ccc([N+](=O)[O-])cc1 — lower, -25.7%
- Cc1cc(C(=O)C(=O)NC(C)C)c(C)n1-c1ccc([N+](=O)[O-])cc1 — lower, -22.8%
- C=CCN(CC=C)C(=O)C(=O)c1cc(C)n(-c2ccc([N+](=O)[O-])cc2)c1C — lower, -63.4%
- O=C(/C=C/C=C/c1ccc2c(c1)OCO2)N1CCCCC1 — higher, -8.23%
- CCc1noc(C)c1C(=O)OCC(=O)NC(=O)c1ccccc1OC — higher, 12.5%
- COc1cc(OC)c(C#N)c(S(=O)(=O)Cc2ccccc2)c1 — higher, -3.9%
- CN(C)CCNC(=O)c1ccc2c(c1)NC(=O)c1ccccc1S2 — higher, 17.3%
- CCC(C)N(CCNC(=O)CC1Oc2ccc(C)cc2NC1=O)C1CCCCC1 (centres unmarked) — lower, -71.5%
- Cc1ccc2c(c1)NC(=O)C(CC(=O)NCCN(CC(C)C)CC(C)C)O2 (centres unmarked) — lower, -24.7%
- CCC(C)N(CCNC(=O)c1ccc2c(c1)NC(=O)c1ccccc1S2)C1CCCCC1 (centres unmarked) — lower, -66.4%
- CCN(CCNC(=O)CC1Oc2ccccc2NC1=O)c1ccccc1 (centres unmarked) — higher, 9.82%
- CCC(C)N(CCNC(=O)CC1Oc2ccccc2NC1=O)C1CCCCC1 (centres unmarked) — lower, -57.7%
- CCN(CC)CCNC(=O)c1ccc2c(c1)NC(=O)c1ccccc1S2 — lower, -31.9%
- CC(C)CN(CCNC(=O)CC1Oc2ccccc2NC1=O)CC(C)C (centres unmarked) — lower, -27.7%
- Cc1ccc2c(c1)NC(=O)C(CC(=O)NCCN(C)C)O2 (centres unmarked) — higher, -2.42%
- COCCn1c(C)cc2c(c1=O)C(c1ccco1)C(C#N)=C(N)O2 (centres unmarked) — higher, 12.7%
- C=CCn1c(CSc2nnc(-c3ccccc3)n2C)n[nH]c1=S — higher, 16.7%
- O=C(Nc1ccc(Cl)cc1)c1ccc(Br)cc1F — higher, 14.4%
- COCc1cc(Sc2cccc(Cl)c2Cl)nc(-c2ccccc2)n1 — higher, 9.15%
- Cc1ccc(S(=O)(=O)N(CC(=O)NN=C2CCN(C)CC2)c2ccc(C(C)C)cc2)cc1 — lower, -21.3%
- CCn1cc(C(=O)N2CCN(Cc3ccc4c(c3)OCO4)CC2)c(=O)c2ccc(C)nc21 — higher, -1.84%
- CCC(C)(C)NC(=O)C(c1ccc(OC)cc1)N(C(=O)CCC(=O)Nc1cc(C)on1)c1ccc(OC)c(OC)c1 (centres unmarked) — higher, 3.38%
- Cc1ccc(OCC(=O)N/N=C/c2cn(C)c3ccccc23)cc1 — higher, 10.2%
- CC1c2cccn2CCN1S(=O)(=O)c1ccc(F)cc1 (centres unmarked) — lower, -52.3%
- CC1c2cccn2CCN1S(=O)(=O)c1ccccc1 (centres unmarked) — higher, 5.9%
- Cc1ccc(S(=O)(=O)N2CCn3cccc3C2C)cc1 (centres unmarked) — lower, -22.7%
- COc1cc(NS(=O)(=O)c2ccc(NC(=O)/C(=C\c3ccccc3OC)NC(=O)c3ccccc3)cc2)nc(OC)n1 — higher, 26.5%
- COc1cc(/C=N/NC(=O)CN2CCOCC2)ccc1OCc1ccccc1 — higher, 5.45%
- COc1cc(/C=N/NC(=O)CN2CCCCC2)ccc1OCc1ccccc1 — lower, -64.1%
- CCOc1ccc(/C=N/NC(=O)CN2CCCCC2)cc1OCC — higher, 11%
- O=C(CN1CCCCC1)N/N=C/c1ccccc1OCc1ccccc1 — lower, -30.2%
- CCCOc1ccc(/C=N/NC(=O)CN2CCCCC2)cc1OCC — lower, -51.4%
- C=CCOc1ccc(/C=N/NC(=O)C(=O)N2CCCCCC2)cc1OC — higher, 16.5%
- CCOc1cc(/C=N/NC(=O)CN2CCCCC2)ccc1O — higher, -5.51%
- CCOc1cc(/C=N/NC(=O)CN2CCCCC2)ccc1OCc1ccccc1 — lower, -59.9%
- C=CCOc1ccc(/C=N/NC(=O)CN2CCOCC2)cc1OCC — higher, 12.4%
- CCOc1cc(/C=N/NC(=O)CN2CCCCC2)ccc1OCc1cccc(Cl)c1 — lower, -45.3%
- C=CCOc1ccc(/C=N/NC(=O)CN2CCCCC2)cc1OC — lower, -61%
- CC(=O)N1c2ccccc2C(C)(C)C2CCC(C)CC21 (centres unmarked) — higher, -8.9%
- COc1ccc(-c2cn[nH]c2-c2ccc(OC)cc2)cc1 — higher, 8.51%
- CCN(CC)C(=O)c1c[nH]c2ccc(S(=O)(=O)Nc3cc(C)cc(C)c3)cc2c1=O — higher, -0.741%
- CCOC(=O)c1[nH]c(Cc2[nH]c(C(=O)OCC)c(C)c2CCC(=O)OC)c(CCC(=O)OC)c1C — higher, 3.71%
- COc1cccc(-c2nc(-c3ccccc3)no2)c1 — higher, 1.72%
- Cc1cccc(Nc2nc3c(S(=O)(=O)c4ccccc4)nnn3c3ccccc23)c1C — higher, 12.6%
- CCC(C)NC(=O)Cn1nc(C(F)(F)F)c2c1CCC2 (centres unmarked) — higher, 1.83%
- N#Cc1c(SCC(=O)Nc2nc3ccccc3s2)sc2c(O)cc(=O)[nH]c12 — higher, 20.7%
- c1ccc2c(c1)nc(Nc1ccc(N3CCCCC3)cc1)c1nncn12 — lower, -13.8%
- Cc1nc(-c2ccc(F)cc2)c(CC(=O)Nc2cccc(S(=O)(=O)N3CCOCC3)c2)s1 — lower, -15.8%
- Cc1nn(-c2ccccc2)c(N2CCCC2)c1/C=N/NC(=O)c1cc(-c2ccccc2)nc2ccccc12 — higher, 13.3%
- COc1cc(/C=N/NC(=O)c2ccncc2)ccc1OCCN1CCCCC1 — higher, -3.37%
- COc1ccc(Br)cc1/C=N/NC(=O)CN1CCN(Cc2ccccc2)CC1 — lower, -33.1%
- COc1ccc(Br)cc1/C=N/NC(=O)CN1CCCCC1 — higher, -4.99%
- COc1cc(/C=N/NC(=O)CCN2CCN(Cc3ccccc3)CC2)cc(OC)c1OC — lower, -29.2%
- Cc1nn(-c2ccccc2)c(N2CCCC2)c1/C=N/NC(=O)c1ccccc1O — higher, -2.88%
- COc1cc(/C=N/NC(=O)CN2CCCCC2)ccc1OCc1ccc(Br)cc1 — lower, -59%
- CCOc1cc(/C=N/NC(=O)CN2CCCCC2)ccc1OCc1ccc(Cl)cc1 — higher, 7.37%
- Cc1nn(-c2ccccc2)c(N2CCCC2)c1/C=N/NC(=O)c1cc2ccccc2cc1O — lower, -55.5%
- COc1ccc(/C=N/NC(=O)CN2CCN(Cc3ccccc3)CC2)cc1Br — lower, -68%
- COc1cc(/C=N/NC(=O)c2ccoc2C)ccc1OCCN1CCCCC1 — lower, -31.6%
- COc1cc(/C=N/NC(=O)c2cc3ccccc3cc2O)ccc1OCCN1CCCCC1 — lower, -65.9%
